Screening results from PubChem BioAssay.
Many of the other results were omitted from the sample, so hits are more common in it than they were.
AmpC inh detg: inhibitors of E. coli AmpC beta-lactamase with detergent; P00811; AmpC hydrolysis of nitrocefin, absorbance 480 nm, 0.01% Triton; Potency, µM (doses to about 114 µM), without a hit: at the top dose activity change, negative = inhibition, usual class: inhibitors; 0.041% of 370,000 active; AID 485294;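 note: potency is the fitted concentration of half-maximal effect; 0% = no-compound wells and -100% = no-enzyme wells; nearly all actives have a fitted effect of over 25% in size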
Target sequence (P00811 whole entry, looked up): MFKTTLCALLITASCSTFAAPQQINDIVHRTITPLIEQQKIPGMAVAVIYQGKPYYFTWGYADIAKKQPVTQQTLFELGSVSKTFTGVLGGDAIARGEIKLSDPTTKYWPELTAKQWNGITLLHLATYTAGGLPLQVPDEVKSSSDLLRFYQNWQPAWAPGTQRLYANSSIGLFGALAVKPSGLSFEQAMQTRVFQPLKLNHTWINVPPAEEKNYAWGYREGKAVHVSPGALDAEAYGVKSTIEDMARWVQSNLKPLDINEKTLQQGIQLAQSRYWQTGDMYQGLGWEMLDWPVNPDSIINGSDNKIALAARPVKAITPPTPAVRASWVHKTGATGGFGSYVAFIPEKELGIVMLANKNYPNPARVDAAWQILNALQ
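AmpC (5.3 nM in the dispensed reagent) in 20 mM phosphate pH 7.0 with 0.01% (detergent screen) or 0.0001% Triton X-100 was preincubated with compounds for 15 min at room temperature. Nitrocefin was then added from an 800 uM solution, and hydrolysis was followed at 480 nm.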
AMA1-RON2 inh: inhibitors of Plasmodium falciparum AMA1-RON2 interaction; 0.2% of 360,000 active; Potency, µM (highest dose often 58.2 µM), for inactives: at the highest dose activity change, negative = inhibition, actives largely listed as inhibitors; AID 720542; AlphaScreen AMA1-biotinylated RON2 peptide binding;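 note: potency is the fitted concentration of half-maximal effect; 0% = vehicle wells and -100% = peptide control; nearly all actives have a fitted effect of over 45% in size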
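AMA1 (3D7) with his tag at 25 nM final met compounds first, then biotinylated RON2 peptide at 25 nM; detection used donor plus acceptor beads, 10 µg/mL apiece, read by AlphaScreen after 30 min at room temperature.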
SARS PLpro yeast: blocks SARS-CoV papain-like protease in a yeast assay | S. cerevisiae expressing SARS-CoV PLpro, growth rescue | Potency, µM (top dose mostly 32.9 µM), for inactives: top-dose activity, positive = growth rescue, hits mostly activators | 0.19% of 330,000 active; calls by dose curve; note: potency is the fitted concentration of half-maximal effect; 0% is about no effect; nearly all actives have a fitted effect of over 55% in size
Shiga toxin inh: blocks Shiga toxin action in Vero cells; AID 2315; inhibition, % at 38.7 µM; 9.2% of 290,000 active; Vero cells, Shiga toxin protein synthesis inhibition reporter; in the data active = inhibition mostly above about 28%, no sharp cut-off; inactive = mostly below about 43%; note: 0% is about no effect
Cycloheximide cs: counter-screen hit for Shiga toxin inhibitors, cycloheximide | cell reporter, cycloheximide protein synthesis inhibition counterscreen | max response, % | 12% of 300,000 active | AID 2314; in the data active = max response mostly above about 13%, no sharp cut-off; inactive = mostly below about 14%; note: read at 38.3 µM for the half of the compounds with a filed dose; 0% is about no effect
AmpC inh no detg: inhibitors of E. coli AmpC beta-lactamase without detergent. P00811. 0.52% of 330,000 active. Potency, µM (doses to about 57.1 µM), without a hit: at the top dose activity change, negative = inhibition, actives largely listed as inhibitors. AmpC nitrocefin hydrolysis, absorbance 480 nm, 0.0001% Triton. AID 485341;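 note: potency is the fitted concentration of half-maximal effect; plate controls were no compound for no effect and no enzyme for full effect; nearly all actives have a fitted effect of over 20% in size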
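AmpC (5.3 nM in the dispensed reagent) in 20 mM phosphate pH 7.0 with 0.01% (detergent screen) or 0.0001% Triton X-100 was preincubated with compounds for 15 min at room temperature. Nitrocefin was then added from an 800 uM solution, and hydrolysis was followed at 480 nm.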
Active calls of the source: *; u = inconclusive; x = no result shown; [ ] = another dose, or the depositor's remark. Unless noted, calls come from the whole dose curve; as a rule, active = well fitted curve in the direction sought with a large enough effect; inconclusive = small, poorly fitted or top-dose-only effect, or another doubt; inactive = no such curve, though single readings can be large; an effect the other way counts as inactive or inconclusive.

SMILES | AmpC inh detg | AMA1-RON2 inh | SARS PLpro yeast | Shiga toxin inh | Cycloheximide cs | AmpC inh no detg
CCCCn1c(N)c(N(CC(C)C)C(=O)CCNC(=O)c2ccc([N+](=O)[O-])cc2)c(=O)[nH]c1=O | 0% | -1% | 4% | x | x | 3%
C/C(=C\C=C\c1ccccc1)C(=O)c1c(C)cc(C)[nH]c1=O | -2% | -8% | -2% | 14 | 5 | -11%
COC(=O)c1cc2c(ccn2-c2ccc(F)cc2)n1CC(C)C | 3% | u | -21% | 8 | -1 | -18%
CCn1c2c(c3cc(C(=O)O)ccc31)CCCC2=O | -4% | -5% | -2% | -16 | -1 | -10%
CCc1nc(Nc2ccc3c(c2)OCO3)c2oc3ccccc3c2n1 | 1% | -2% | 2% | 62* | 12* | -4%
O=C(N/N=C/c1ccco1)c1cc2ccccc2o1 | 1% | 6% | -17% | 59* | 42* | -26%
COc1ccc(O)c(C(C)(C)C)c1 | 2% | -4% | -2% | -9 | -6 | -15%
Cc1cc(C)n2c(SCC(C)C)nnc2n1 | -6% | -7% | -1% | 17 | 3 | -14%
CC(NC(=O)c1cnc2ccccc2n1)c1ccccc1 (stereo not given) | -6% | 34% | -2% | 41 | 23* | -2%
CCOc1ccc(NC(=O)c2ccccc2NC(=O)CNC2CCCC(C)C2C)cc1 (stereo not given) | x | -1% | -2% | x | x | -23%
Cn1cc(C=O)c(-c2ccc3c(c2)OCCCO3)n1 | -3% | 0% | -1% | 83* | 44* | -10%
COc1ccc(SCC(CC(C)C)N2CCN(C)CCC2=O)cc1 (stereo not given) | x | x | x | 53* | 25* | x
Cc1sc(NC(=O)CSc2nnc(-c3ccccc3)o2)c(C#N)c1C | -9% | 3% | -7% | 58* | 33* | -16%
Cn1nc(-c2ccc(OCC(=O)Nc3ccccc3)cc2)c2ccccc2c1=O | 14% | -8% | 4% | -13 | -2 | 36%
Cc1cc(F)ccc1Nc1nc2ccccc2n2nnnc12 | 19% | x | x | x | x | x
CCOC(=O)/C(O)=C/c1ncc(C(F)(F)F)cc1Cl | 0% | 32% | -1% | 43 | 2 | -3%
O=C(C1CC(c2ccccc2O)=NO1)N1CCC2(CC1)OCCO2 (stereo not given) | u | 12% | 5% | 55 | 25* | -15%
Cc1ccc(C(=O)N2CCN(c3ccc(NC(=O)c4ccc(Br)o4)cc3)CC2)cc1 | 0% | -24% | -7% | -24 | -3 | 34%
CCOc1ccc(CCNS(=O)(=O)c2cn(C)cn2)cc1OCC | 1% | 11% | -7% | -5 | 5 | -4%
S=c1[nH]c2cc(Cl)c3cccnc3c2o1 | -10% | 27% | -4% | 5 | 1 | -27%
Cc1nc(SCC(=O)NCc2ccco2)c2c3c(sc2n1)CCCC3 | -7% | -6% | -11% | 43* | 24* | 34%
Cc1cc2ncc(-c3ccccc3)nc2cc1C | -1% | -3% | 0% | 106* | 39* | -5%
COc1cccc2cc(C(=O)N(Cc3ccccc3)CC3CCCO3)c(=O)oc12 (stereo not given) | -2% | 3% | -2% | 12 | 7 | 6%
COc1ccc(-n2c(C)cc(C(=O)CN3CCC(C)CC3)c2C)cc1 | 5% | 0% | 3% | 63 | 37* | -10%
CC(=O)NCCOc1cccc(OCCNC(C)=O)c1 | u | 19% | -12% | -4 | 1 | -12%
SMILES | AmpC inh detg | AMA1-RON2 inh | SARS PLpro yeast | Shiga toxin inh | Cycloheximide cs | AmpC inh no detg
Fc1ccc(Cn2nnc(-c3ccc(Cl)cc3)n2)cc1 | 3% | 7% | -4% | 56* | 34* | -19%
CCOC(=O)CNC(=O)N1CCCC(CCC(=O)NCc2ccc(F)c(F)c2)C1 (stereo not given) | 5% | 17% | 0% | 15 | -2 | -3%
O=C(NC(=S)Nc1ccc(N2CCOCC2)cc1)c1cccs1 | -1% | 35% | 0% | 73* | 41* | -19%
CCOC(=O)c1c(-c2ccccc2)csc1NC(=O)CSc1nnnn1C | u | -5% | -7% | -4 | 4 | 19%
COc1cccc(OCC(=O)N(C)Cc2nc(-c3ccccc3)no2)c1 | -12% | 2% | -2% | 13 | 14 | 10%
Cc1cccc(/C=N\NC(=O)c2sccc2-n2cccc2)c1 | -4% | -6% | 4% | 114* | 65* | -27%
CCCCc1ccc(NC(=O)C2CCCO2)cc1 (stereo not given) | -14% | 14% | -6% | 72* | 55* | -3%
O=[N+]([O-])c1ccc(NCc2ccc(Cl)cc2)c2ccncc12 | -2% | 5% | -1% | -2 | -2 | -19%
O=C(Cn1c(=O)nc(-c2ccccc2)c2cc(Cl)ccc21)N1CCN(c2ccccc2F)CC1 | 10% | x | x | x | x | x
Cc1cc2ccccn2c1C(=O)Nc1ccc(Cl)cc1 | -3% | 4% | -5% | 73* | 18* | -33%
O=C(Nc1cnc2ccccc2c1)c1ccncc1 | 4% | 0% | -9% | 183* | 73* | 1%
CN(C)S(=O)(=O)NCCNc1ccc(C(F)(F)F)cc1[N+](=O)[O-] | 0% | -21% | 0% | 9 | 12* | 0%
Cc1cc(C)c(NC(=O)C(C)N2CCCCCC2)c(C)c1 (stereo not given) | -12% | 1% | 4% | -7 | 1 | -12%
COc1ccc2oc(=O)c(C(=O)NCc3ccccc3)cc2c1 | -16% | -6% | 0% | -2 | -4 | -9%
CC1CCc2c(sc3ncnc(SCC(=O)Nc4ccc(C(=O)O)cc4)c23)C1 (stereo not given) | 6% | -3% | 1% | 4 | -13 | -30%
CCn1c(-c2cc(-c3ccc(C)c(C)c3)nc3ccccc23)n[nH]c1=S | 7% | x | -2% | 81* | 26* | -39%
Cc1ccc(N/N=C(\C#N)C(=N)N2CCCCC2)cc1 | -3% | 2% | -1% | 82* | 46* | -6%
NC(=O)c1nsc(C(=O)N(c2ccccc2)C(C(=O)NC2CCCC2)c2ccc3ncccc3c2)c1N (stereo not given) | 4% | 5% | -6% | -2 | -6 | 0%
COc1ccc(C2=NNC(c3cccs3)=Nc3ccc(OC)cc32)cc1 | -6% | -29% | -32% | 70* | 31* | -47%
CCCCn1c(-c2ccccc2)cnc1SCC(=O)NCCc1ccc(OC)c(OC)c1 | -4% | u | -3% | 132* | 21* | 98%
COC(=O)Cn1c(=NC(=O)c2cccc(OC)c2)sc2cc(OC)ccc21 | u | -8%[2.32 µM] | -7% | 30 | 10 | -14%
COc1cccc(CCNCc2cccc(C(F)(F)F)c2)c1 | 0% | 10% | 0% | -23 | 2 | -14%
O=C(Nc1ccc(NC(=O)c2ccco2)cc1)c1cnccn1 | -3% | -9% | 0% | 58 | 25* | -9%
O=C(/C=C/c1ccccc1)N1CCC(c2ccccc2)C1 (stereo not given) | -13% | 5% | -27% | 74* | 59* | 0%
